From ChEMBL document CHEMBL1157539, “Thousands of chemical starting points for antimalarial lead identification” (Nature, 2010)

What was measured:
Type in all cases: functional
Plasmodium falciparum [1] = test: GSK_TCMDC: Inhibition of Plasmodium falciparum 3D7 in whole red blood cells, using parasite LDH activity as an index of growth. Test compounds present at 2uM
Plasmodium falciparum [2] = test: GSK_TCMDC: Inhibition of Plasmodium falciparum Dd2 in whole red blood cells, using parasite LDH activity as an index of growth. Test compounds present at 2uM
HepG2 = test: GSK_TCMDC: Percent inhibition of human HepG2 cell line. Test compounds present at 10uM.

SMILES | Inhibition (Plasmodium falciparum [1]) | Inhibition (Plasmodium falciparum [2]) | Inhibition (HepG2)
CC(Nc1cc(-c2ccccn2)nc(-c2ccccn2)n1)c1ccccc1 (configuration not stated) | 85% | 98% | 61%
COc1cccc(OCC2CCCN(CCCCNC(=O)c3ccc(NC(=O)c4ccc(Cl)cc4)cc3)C2)c1 (configuration not stated) | 100% | 49% | 33%
CN(C)Cc1cccc(-c2cc3c(-c4cnn(C)c4)c(Cl)cnc3[nH]2)c1 | 96% | 21% | 75%
COc1cc(C)nc2ccc(NC(=O)Nc3ccccc3[N+](=O)[O-])cc12 | 100% | 58% | 6%
CS(=O)(=O)c1ccc(-c2cc(C(F)(F)F)nc(N[C@@H]3CCCC[C@H]3OCc3ccccc3)n2)cc1 | 100% | 99% | 8%
COc1cc2nc(N3CCC(CNC(=O)c4ccc(-c5ccc(C(=O)N(C)C)cc5)cc4)CC3)nc(N)c2cc1OC | 100% | 89% | 20%
O=S(=O)(c1cc(Cl)sc1Cl)N(CCC(O)(C(F)(F)F)C(F)(F)F)Cc1cccc(O)c1 | 98% | 97% | 0%
COc1ccc(NC(=O)/C=C/c2ccccc2Cl)cc1OCCN1CCN(c2ccncc2)CC1 | 100% | 52% | 7%
CN1CCN(c2cccc(Nc3nccc(NCC(O)c4ccccc4)n3)c2)CC1 (configuration not stated) | 100% | 4% | 30%
COc1cc(NC(=O)Nc2ccnc3ccccc23)cc(OC)c1.Cl | 98% | 34% | 11%
Cl.FC(F)(F)c1cc(CNCCCNc2nc3ccncc3[nH]2)ccc1Cl | 99% | 15% | 11%
CN1CCN(c2ccc(-c3cccc(NC(=O)c4cccc(Cl)c4)c3)nn2)CC1 | 94% | 37% | 5%
Nc1nc(N)c2c(ccc3ccccc32)n1 | 98% | 20% | 60%
Fc1ccc2[nH]c(-c3cccc(-c4ccc(CN5CCCCC5)cc4)c3)nc2c1.O=C(O)C(F)(F)F | 99% | 97% | 46%
COc1ccc(CN2CCC(NCc3cccc(-n4ccnc4)c3)CC2)cc1.O=C(O)C(F)(F)F | 100% | 93% | 10%
O=C(NCC1CCC(C(=O)NCc2cccc3ccccc23)CC1)c1ccc(O)c(-c2ccc(Cl)c(Cl)c2)c1 (configuration not stated) | 100% | 92% | 0%
COc1cccc(Nc2nnc(SCC(=O)NNC(=O)c3ccccn3)s2)c1 | 99% | 95% | 52%
COc1ccc(C2CC(=O)C3=C(C2)NC(C)=C(C(=O)OC(C)C)C3c2ccccc2F)cc1OC (configuration not stated) | 100% | 99% | 14%
O=C(/C=C/c1ccc([N+](=O)[O-])cc1)N1CCC(NS(=O)(=O)c2cccc(C(F)(F)F)c2)CC1 | 94% | 8% | 0%
CCCn1c(=N)c(C(=O)NCCc2ccccc2)cc2c(=O)n3cccc(C)c3nc21 | 100% | 64% | 8%
CCOC(=O)c1ccc(OCCCCCCOc2ccc(Br)cc2)cc1 | 98% | 0% | 12%
Cc1cccc(NC(=O)NC2CCN(CCCCCNC(=O)/C=C/c3ccc(Cl)c(Cl)c3)CC2)c1 | 100% | 21% | 34%
Cl.Fc1ccccc1COc1ccc(Nc2ncnc3ccc(-c4nnc(C(F)(F)F)o4)cc23)cc1Cl | 100% | 46% | 7%
COc1ccc(CNC2CCN(C)CC2)cc1-c1ccc(S(=O)(=O)NCc2ccccc2)cc1.O=C(O)C(F)(F)F | 100% | 99% | 56%
COc1c(C2CCN(CCCCNC(=O)c3cc(-c4ccc(Cl)cc4)sc3C)CC2)ccc2c1CCCC2 | 100% | 65% | 61%
CCN(CC1CCN(CC2(O)CCOCC2)CC1)c1cc(C)nc(Nc2ccc(Cl)cc2)n1 | 100% | 99% | 34%
COc1cc2ncnc(Nc3ccc(OCc4ccccc4Br)c(Cl)c3)c2cc1OC.Cl | 96% | 6% | 25%
Cl.O=[N+]([O-])c1ccc(-c2nc3cc(C4=NC5CCCCC5N4)ccc3[nH]2)cc1 (configuration not stated) | 100% | 30% | 0%
CCc1ccccc1N=C1c2c(cccc2[N+](=O)[O-])C(=O)C1C(C)=O (configuration not stated) | 99% | 96% | 0%
